Laboratory results taken from PMC11006913.
Where a chain is given by its changes, count along the chain named.

Assays:
Assay in all cases: PBM; 200 nM protein, PBS
Details in all cases: dsDNA, one strand shown
NKX2-5 [1] = biological target: NKX2-5 (Homo sapiens, UniProt P52952 125-210, R139K)
NKX2-4 [2] = biological target: T1, NKX2-4 (Homo sapiens, UniProt Q9H2Z4 175-261, P217L)
T1 sequence: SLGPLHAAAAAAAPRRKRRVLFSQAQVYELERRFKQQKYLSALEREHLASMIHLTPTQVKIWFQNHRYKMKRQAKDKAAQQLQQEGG

NKX2-4 [3] = biological target: T2, NKX2-4 (Homo sapiens, UniProt Q9H2Z4 175-261, T231S)
T2 sequence: T1 sequence with L43P, T57S

NKX2-4 [4] = biological target: T3, NKX2-4 (Homo sapiens, UniProt Q9H2Z4 175-261)
T3 sequence: T1 sequence with L43P

NKX2-6 [5] = biological target: T4, NKX2-6 (Homo sapiens, UniProt A6NCS4 118-204, R150C)
T4 sequence: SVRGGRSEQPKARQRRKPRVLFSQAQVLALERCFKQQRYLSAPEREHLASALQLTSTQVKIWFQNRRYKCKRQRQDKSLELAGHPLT

NKX2-6 [6] = biological target: T5, NKX2-6 (Homo sapiens, UniProt A6NCS4 118-204)
T5 sequence: T4 sequence with C33R

NKX2-4 [7] = biological target: T6, NKX2-4 (Homo sapiens, UniProt Q9H2Z4 175-261, R246Q)
T6 sequence: T1 sequence with L43P, R72Q

NKX2-6 [8] = biological target: T7, NKX2-6 (Homo sapiens, UniProt A6NCS4 118-204, F151L)
T7 sequence: T4 sequence with C33R, F34L

NKX3-2 [9] = biological target: NKX3-2 (Homo sapiens, UniProt P78367 192-278, P234S)
NKX2-5 [10] = biological target: NKX2-5 (Homo sapiens, UniProt P52952 125-210)
SHOX = SHOX (Homo sapiens, UniProt O15266 103-189)
ALX1 [11] = biological target: ALX1 (Homo sapiens, UniProt Q15699 118-204, L144V)
ALX1 [12] = biological target: ALX1 (Homo sapiens, UniProt Q15699 118-204, L144R)
ALX1 [13] = biological target: ALX1 (Homo sapiens, UniProt Q15699 118-204)
HOXB4 [14] = biological target: HOXB4 (Homo sapiens, UniProt P17483 148-234)
HOXB4 [15] = biological target: HOXB4 (Homo sapiens, UniProt P17483 148-234, V174I)
VENTX [16] = biological target: T8, VENTX (Homo sapiens, UniProt O95231 78-163, R121Q)
T8 sequence: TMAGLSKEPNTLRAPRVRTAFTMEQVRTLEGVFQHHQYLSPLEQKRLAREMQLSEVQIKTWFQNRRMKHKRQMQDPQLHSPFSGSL

VENTX [17] = biological target: T9, VENTX (Homo sapiens, UniProt O95231 78-163)
T9 sequence: T8 sequence with Q44R

VENTX [18] = biological target: T10, VENTX (Homo sapiens, UniProt O95231 78-163, Y115F)
T10 sequence: T8 sequence with Y38F, Q44R

NKX3-2 [19] = biological target: NKX3-2 (Homo sapiens, UniProt P78367 192-278)
Chain of NKX3-2 (Homo sapiens, UniProt P78367 192-278) (P78367 192-278): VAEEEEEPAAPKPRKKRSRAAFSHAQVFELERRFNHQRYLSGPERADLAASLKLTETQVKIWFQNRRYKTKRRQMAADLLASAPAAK

Chain of NKX2-5 (Homo sapiens, UniProt P52952 125-210) (P52952 125-210): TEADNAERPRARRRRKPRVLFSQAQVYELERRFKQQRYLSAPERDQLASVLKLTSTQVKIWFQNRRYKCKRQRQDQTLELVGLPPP
Chain of NKX3-2 (Homo sapiens, UniProt P78367 192-278, P234S) (P78367 192-278 P234S): as the sequence (P78367 192-278) above, with P43S counted along it
Chain of NKX2-5 (Homo sapiens, UniProt P52952 125-210, R139K) (P52952 125-210 R139K): as the sequence (P52952 125-210) above, with R15K counted along it
Chain of SHOX (O15266 103-189): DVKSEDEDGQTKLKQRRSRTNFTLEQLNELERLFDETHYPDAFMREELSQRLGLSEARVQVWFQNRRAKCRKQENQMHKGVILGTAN
Chain of ALX1 (Homo sapiens, UniProt Q15699 118-204, L144R) (Q15699 118-204 L144R): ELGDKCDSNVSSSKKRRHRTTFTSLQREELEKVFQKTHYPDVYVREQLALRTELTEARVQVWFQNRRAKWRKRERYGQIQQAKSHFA
Chain of ALX1 (Homo sapiens, UniProt Q15699 118-204, L144V) (Q15699 118-204 L144V): as the sequence (Q15699 118-204 L144R) above, with R27V counted along it
Chain of HOXB4 (Homo sapiens, UniProt P17483 148-234) (P17483 148-234): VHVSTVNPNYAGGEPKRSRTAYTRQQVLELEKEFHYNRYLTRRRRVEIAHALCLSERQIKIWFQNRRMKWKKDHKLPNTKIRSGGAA
Chain of HOXB4 (Homo sapiens, UniProt P17483 148-234, V174I) (P17483 148-234 V174I): as the sequence (P17483 148-234) above, with V27I counted along it
Chain of ALX1 (Homo sapiens, UniProt Q15699 118-204) (Q15699 118-204): as the sequence (Q15699 118-204 L144R) above, with R27L counted along it

## ATAAGTAC
NKX2-5 [1]
  binding signal: 12.9 upbm affinity estimate (log intensity, higher = more binding, comparable within an allelic series)
NKX2-4 [2]
  binding signal: 12.6 upbm affinity estimate (log intensity, higher = more binding, comparable within an allelic series)
NKX2-4 [3]
  binding signal: 13 upbm affinity estimate (log intensity, higher = more binding, comparable within an allelic series)
NKX2-4 [4]
  binding signal: 12.5 upbm affinity estimate (log intensity, higher = more binding, comparable within an allelic series)
NKX2-6 [5]
  binding signal: 12 upbm affinity estimate (log intensity, higher = more binding, comparable within an allelic series)
NKX2-6 [6]
  binding signal: 13.6 upbm affinity estimate (log intensity, higher = more binding, comparable within an allelic series)
NKX2-4 [7]
  binding signal: 13.1 upbm affinity estimate (log intensity, higher = more binding, comparable within an allelic series)
NKX2-6 [8]
  binding signal: 10.9 upbm affinity estimate (log intensity, higher = more binding, comparable within an allelic series)
NKX3-2 [9]
  binding signal: 12.5 upbm affinity estimate (log intensity, higher = more binding, comparable within an allelic series)
NKX2-5 [10]
  binding signal: 12.7 upbm affinity estimate (log intensity, higher = more binding, comparable within an allelic series)

## ACGCGCAG
NKX2-5 [1]
  binding signal: 8.62 upbm affinity estimate (log intensity, higher = more binding, comparable within an allelic series)
SHOX
  binding signal: 7.05 upbm affinity estimate (log intensity, higher = more binding, comparable within an allelic series)
NKX2-6 [5]
  binding signal: 9.46 upbm affinity estimate (log intensity, higher = more binding, comparable within an allelic series)
NKX2-5 [10]
  binding signal: 8.69 upbm affinity estimate (log intensity, higher = more binding, comparable within an allelic series)

## CGAACGCC
NKX2-5 [1]
  binding signal: 8.62 upbm affinity estimate (log intensity, higher = more binding, comparable within an allelic series)
ALX1 [11]
  binding signal: 6.33 upbm affinity estimate (log intensity, higher = more binding, comparable within an allelic series)
ALX1 [12]
  binding signal: 6.32 upbm affinity estimate (log intensity, higher = more binding, comparable within an allelic series)
ALX1 [13]
  binding signal: 6.54 upbm affinity estimate (log intensity, higher = more binding, comparable within an allelic series)
NKX2-5 [10]
  binding signal: 8.69 upbm affinity estimate (log intensity, higher = more binding, comparable within an allelic series)

## CGGACCCG
NKX2-5 [1]
  binding signal: 8.84 upbm affinity estimate (log intensity, higher = more binding, comparable within an allelic series)
HOXB4 [14]
  binding signal: 8.04 upbm affinity estimate (log intensity, higher = more binding, comparable within an allelic series)
HOXB4 [15]
  binding signal: 7.9 upbm affinity estimate (log intensity, higher = more binding, comparable within an allelic series)
NKX2-5 [10]
  binding signal: 8.79 upbm affinity estimate (log intensity, higher = more binding, comparable within an allelic series)

## ACCAGCTG
NKX2-5 [1]
  binding signal: 8.74 upbm affinity estimate (log intensity, higher = more binding, comparable within an allelic series)
SHOX
  binding signal: 7.08 upbm affinity estimate (log intensity, higher = more binding, comparable within an allelic series)
VENTX [16]
  binding signal: 7.92 upbm affinity estimate (log intensity, higher = more binding, comparable within an allelic series)
VENTX [17]
  binding signal: 8.2 upbm affinity estimate (log intensity, higher = more binding, comparable within an allelic series)
VENTX [18]
  binding signal: 8.14 upbm affinity estimate (log intensity, higher = more binding, comparable within an allelic series)
NKX2-5 [10]
  binding signal: 9.02 upbm affinity estimate (log intensity, higher = more binding, comparable within an allelic series)

## CCAGGCCG
NKX2-5 [1]
  binding signal: 8.83 upbm affinity estimate (log intensity, higher = more binding, comparable within an allelic series)
NKX2-4 [2]
  binding signal: 9.57 upbm affinity estimate (log intensity, higher = more binding, comparable within an allelic series)
NKX2-4 [3]
  binding signal: 9.57 upbm affinity estimate (log intensity, higher = more binding, comparable within an allelic series)
NKX2-4 [4]
  binding signal: 9.56 upbm affinity estimate (log intensity, higher = more binding, comparable within an allelic series)
NKX2-4 [7]
  binding signal: 9.57 upbm affinity estimate (log intensity, higher = more binding, comparable within an allelic series)
NKX2-5 [10]
  binding signal: 8.78 upbm affinity estimate (log intensity, higher = more binding, comparable within an allelic series)

## CCGGAGCC
NKX2-5 [1]
  binding signal: 8.82 upbm affinity estimate (log intensity, higher = more binding, comparable within an allelic series)
NKX2-4 [2]
  binding signal: 9.74 upbm affinity estimate (log intensity, higher = more binding, comparable within an allelic series)
NKX2-4 [3]
  binding signal: 9.52 upbm affinity estimate (log intensity, higher = more binding, comparable within an allelic series)
NKX2-4 [4]
  binding signal: 9.71 upbm affinity estimate (log intensity, higher = more binding, comparable within an allelic series)
NKX2-4 [7]
  binding signal: 9.5 upbm affinity estimate (log intensity, higher = more binding, comparable within an allelic series)
NKX3-2 [9]
  binding signal: 10.4 upbm affinity estimate (log intensity, higher = more binding, comparable within an allelic series)
NKX2-5 [10]
  binding signal: 8.87 upbm affinity estimate (log intensity, higher = more binding, comparable within an allelic series)
NKX3-2 [19]
  binding signal: 10.4 upbm affinity estimate (log intensity, higher = more binding, comparable within an allelic series)

## ACACTTAT
NKX2-5 [1]
  binding signal: 12.7 upbm affinity estimate (log intensity, higher = more binding, comparable within an allelic series)
NKX2-4 [2]
  binding signal: 12.6 upbm affinity estimate (log intensity, higher = more binding, comparable within an allelic series)
NKX2-4 [3]
  binding signal: 12.9 upbm affinity estimate (log intensity, higher = more binding, comparable within an allelic series)
NKX2-4 [4]
  binding signal: 12.4 upbm affinity estimate (log intensity, higher = more binding, comparable within an allelic series)
NKX2-6 [5]
  binding signal: 11.9 upbm affinity estimate (log intensity, higher = more binding, comparable within an allelic series)
NKX2-6 [6]
  binding signal: 13.6 upbm affinity estimate (log intensity, higher = more binding, comparable within an allelic series)
NKX2-4 [7]
  binding signal: 13.1 upbm affinity estimate (log intensity, higher = more binding, comparable within an allelic series)
NKX2-6 [8]
  binding signal: 11.1 upbm affinity estimate (log intensity, higher = more binding, comparable within an allelic series)
NKX3-2 [9]
  binding signal: 12.5 upbm affinity estimate (log intensity, higher = more binding, comparable within an allelic series)
NKX2-5 [10]
  binding signal: 12.6 upbm affinity estimate (log intensity, higher = more binding, comparable within an allelic series)

## AATAAGTG
NKX2-5 [1]
  binding signal: 12.4 upbm affinity estimate (log intensity, higher = more binding, comparable within an allelic series)
NKX2-4 [2]
  binding signal: 12.4 upbm affinity estimate (log intensity, higher = more binding, comparable within an allelic series)
NKX2-4 [3]
  binding signal: 12.8 upbm affinity estimate (log intensity, higher = more binding, comparable within an allelic series)
NKX2-4 [4]
  binding signal: 12.3 upbm affinity estimate (log intensity, higher = more binding, comparable within an allelic series)
NKX2-6 [5]
  binding signal: 11.8 upbm affinity estimate (log intensity, higher = more binding, comparable within an allelic series)
NKX2-6 [6]
  binding signal: 13.3 upbm affinity estimate (log intensity, higher = more binding, comparable within an allelic series)
NKX2-4 [7]
  binding signal: 12.9 upbm affinity estimate (log intensity, higher = more binding, comparable within an allelic series)
NKX2-6 [8]
  binding signal: 10.7 upbm affinity estimate (log intensity, higher = more binding, comparable within an allelic series)
NKX2-5 [10]
  binding signal: 12.4 upbm affinity estimate (log intensity, higher = more binding, comparable within an allelic series)
